Out of some 340,000 compounds screened, about 1,000 (0.29%) were called active. Not all results are given here. Measured potencies and affinities stand elsewhere. Values without a mark were called inactive. No stated cut-off is given here; in the data, inconclusive means inhibition above about 27% without an active follow-up result; inactive means below that.
Assay: NS1A inhibition, H1N1 influenza, cell based functional assay (AID 504329)
Conditions: percent inhibition, at 12.5 µM, stronger effect = higher value

Structure (SMILES) | inhibition [%]
CC[C@@]1(C(=O)OC)N[C@H](CN(C)S(=O)(=O)c2ccc(OC)cc2)[C@@H]2C(=O)N(C)C(=O)[C@@H]21 | -26.2
Cc1ccc(S(=O)(=O)NCC(=O)OCC(=O)NCc2ccco2)cc1 | -3.09
O=C(Nc1cccc(Cl)c1)c1cnccn1 | -1.59
O=C(CCC(=O)Nc1ccc(F)cc1)N/N=C/c1ccccc1O | -5.76
Fc1ccc(NC(=S)NN=Cc2ccccc2Cl)cc1 | -9.24
Fc1ccc(NC(=S)N/N=C/c2ccc(F)c(F)c2)cc1 | 0.18
C/C(=N\NC(=S)Nc1ccccc1C)c1ccc(O)cc1 | 10.4
Cc1cccc(NC(=S)N/N=C/c2cccc(O)c2)c1C | -3.84
O=C(CCC(=O)Nc1ccc(F)cc1)N/N=C/c1ccc(O)cc1O | 9.41
Cc1ccc(S(=O)(=O)NCc2ccccc2)cc1C(=O)N1CCN(S(=O)(=O)c2ccccc2)CC1 | -12.2
COC(=O)C1SCCN1S(=O)(=O)c1ccc(Cl)cc1 (configuration not stated) | -20.7
CN(C)c1nc(OCC(=O)NC(C)(C)C)nc(N(C)C)n1 | -0.43
O=C(c1ccc(Br)c(S(=O)(=O)N2CCOCC2)c1)N1CCN(C/C=C/c2ccccc2)CC1 | -13
CC1(c2ccc3c(c2)OCCO3)NC(=O)N(CC(=O)Nc2ccccc2SCC#N)C1=O (configuration not stated) | -12.2
Oc1ccc(N=Nc2ccc(Br)cc2)c(O)c1 | -16.2
O=S(=O)(c1cc(O)ccc1O)c1cccc2c(S(=O)(=O)c3cc(O)ccc3O)cccc12 | 12.4
Oc1ccc(N=Nc2ccc3c(c2)OCCO3)c(O)c1 | 12.8
O=S(=O)(O)c1cc(O)ccc1O | 1.1
CC(OC(=O)c1ncc(Cl)c(Cl)c1Cl)C(=O)NC1CCCCC1C (configuration not stated) | -15.4
CN1C=C/C(=C\c2cc[n+](C)c3ccccc23)c2ccccc21 | 1.31
COc1ccc(/C=C/c2ccc3ccccc3[n+]2C)cc1OC | -10.2
CC(C)CCC(C)NC(=O)Cc1ccc(S(=O)(=O)N2CCOCC2)s1 (configuration not stated) | -3.75
O=C(Nc1nc(-c2ccccc2)cs1)c1ccco1 | 1.53
C/C(=N\NC(=O)C1COc2ccccc2O1)c1cccs1 (configuration not stated) | -4.26
O=C(Nc1nc(-c2ccccn2)cs1)c1cccc(-n2cnnn2)c1 | -28.6

Structure (SMILES) | inhibition [%]
C/C(=N\NC(=O)C1COc2ccccc2O1)c1ccc(C)o1 (configuration not stated) | 7.81
CC(=O)Nc1ccc(C(=O)Nc2nc(-c3cccnc3)cs2)cc1 | 4.3
O=C(Nc1nc(-c2ccccn2)cs1)c1ccc2c(c1)OCCO2 | 4.21
O=C(Nc1nc(-c2ccccn2)cs1)c1ccc(Cl)s1 | 12.2
O=C(Nc1nc(-c2ccncc2)cs1)c1ccco1 | 21.8
O=C(Nc1nc2c(F)cccc2s1)C1CC1 | -11.6
O=C(CN1CCCCC1)Nc1ccc(F)c(Cl)c1 | 6.14
CC(=O)N1N=C(c2ccc(C)cc2)CC1c1ccc2c(c1)OCO2 (configuration not stated) | -19.2
Cc1n[nH]c(C)c1CCN(C)Cc1cn(C)nc1-c1ccccc1F | -2.31
CCOC(=O)C(CC)n1cnc2c(nnn2-c2ccccc2)c1=O (configuration not stated) | 4.43
CC(C)C[C@@H](CNCC(=O)[C@H](Cc1ccccc1)NC(=O)c1[nH]cnc1C(=O)N[C@@H](C)CN)NC(=O)c1nc[nH]c1C(=O)N[C@@H](C)C(=O)O | -9.76
O=C(NCc1cccs1)Nc1cc(Cl)ccc1Cl | -3.84
CC(NC(=O)c1ccco1)C(=O)Nc1nccs1 (configuration not stated) | -3.4
Cc1csc(NC(=O)C2CC(=O)N(c3ccc4c(c3)OCCO4)C2)n1 (configuration not stated) | -10.8
Cc1ccnc2nc(C(=O)Nc3nc4ccccc4s3)nn12 | -12.1
O=C(Nc1nc(-c2ccccc2)cs1)C1COc2ccccc2O1 (configuration not stated) | 3.59
Cc1csc(NC(=O)C2COc3ccccc3O2)n1 (configuration not stated) | 3.59
COc1ccc(-c2csc(NC(=O)C3CC(=O)N(c4ccc5c(c4)OCCO5)C3)n2)cc1 (configuration not stated) | -0.66
Cc1csc(NC(=O)c2nc3nccc(C)n3n2)n1 | 11.3
C[C@H](NC(=O)c1ccco1)C(=O)Nc1nc(-c2ccccn2)cs1 | 21.6
Cc1ccc(NCC(=O)N/N=C/c2ccncc2)cc1 | -3.31
COc1ccc(Cc2noc(CN(C)CC(O)c3ccccc3)n2)cc1OC (configuration not stated) | -6.23
CC(C)Cc1nnc(NC(=O)c2ccncc2)s1 | 7
C[C@H](CO)N1C[C@H](C)[C@@H](CN(C)S(=O)(=O)c2cccs2)Oc2ccc(NC(=O)Cc3ccccc3)cc2C1=O | -1.59
O=C(CN1C(=O)NC2(CCOc3ccccc32)C1=O)Nc1cccc(Cl)c1 (configuration not stated) | 3.28

Structure (SMILES) | inhibition [%]
CC(=O)CC(=O)Nc1ccn(-c2ccccc2)n1 | 10.6
O=C(CNC(=O)c1ccco1)NCC(=O)OCC(=O)c1ccc(Cl)c([N+](=O)[O-])c1 | 6.1
O=C1OC(c2ccc(F)cc2)=N/C1=C\C=C/c1ccccc1 | -22.8
CC(C)(C)NC(=S)NC(=O)C12CCC3CC(CC(C3)C1)C2 | 0.27
CCOc1ncccc1C(=O)Nc1ccccc1N1CCOCC1 | -4.05
CC(Oc1ccccc1)C(=O)Nc1nc(-c2ccccn2)cs1 (configuration not stated) | 16.9
Cc1cccc(C(=O)NC(C(=O)Nc2nc(-c3ccccn3)cs2)C(C)C)c1 (configuration not stated) | 15.6
Cc1ccc(C(=O)Nc2nc(-c3ccccn3)cs2)s1 | 18.4
Cc1csc(NC(=O)c2cccn2C)n1 | -0.43
COc1ccc(NC(=O)CSCc2cc(=O)n3nc(C4CC4)sc3n2)cc1 | 2.59
CCCCOc1c(Cl)cc(CNC(C)(C)CO)cc1OCC | -2.92
Cc1ccc(-c2nn(C)c(=O)c3ccccc23)cc1S(=O)(=O)NCCN1CCOCC1 | -10.6
O=C1C2CCCN2C(c2ccc(F)c(F)c2)N1c1cccc(Cl)c1 (configuration not stated) | -6.3
Cc1cc(OCc2cn3cccnc3n2)ccc1Cl | 6.77
CCOc1ccc2[nH]c(=O)c(CN(Cc3ccccc3OC)C(=O)c3ccccc3)cc2c1 | 21.1
CCOc1ccc(S(=O)(=O)N2CCC(C(=O)OCc3cccc(OC)c3OC)CC2)cc1 | -13.5
COc1ccc(C)cc1N=Nc1ccc(O)c2ncccc12 | 6.77
COc1ccc(N=Nc2ccc(O)c3ncccc23)cc1 | 2.93
Cc1cccc(N=Nc2ccc(O)c3ncccc23)c1 | 0.95
Cc1ccc(C)c(N=Nc2ccc(O)c3ncccc23)c1 | 5.69
COc1cccc(N=Nc2ccc(O)c3ncccc23)c1 | -0.21
CCS(=O)(=O)c1ccc(OC)c(N=Nc2ccc(O)c3ncccc23)c1 | 9.35
O=C(NCc1ccco1)c1nn(-c2ccccc2)c(=O)c2ccccc12 | 0.06
O=C(COC(=O)CSc1ccc2ccccc2c1)NCc1ccc2c(c1)OCO2 | 2.14
CC(C)(C)CC(C)(C)NCC(O)COc1ccc2c(c1)CCC2 (configuration not stated) | 5.01

Structure (SMILES) | inhibition [%]
Cc1ccc(S(=O)(=O)NC2CCCCC2)c(C)c1NS(C)(=O)=O | 3.57
Cc1ccc(-c2nn(-c3ccccc3Cl)cc2C(=O)NCC2CCCO2)cc1 (configuration not stated) | -0.44
COCCN(CC(=O)Nc1cccc(C)c1C)C(=O)Cc1cccs1 | -7.25
Cc1cc(S(=O)(=O)N(Cc2ccccc2F)C2CC2)ccc1-n1cnnn1 | 6.46
O=C(Nc1ccccc1)OCN1C(=O)c2ccccc2C1=O | 2.63
CC(C)(C)C(=O)O/N=C1/C(=O)N(c2ccccc2)c2ccccc21 | -9.74
CCc1ccc(/C=C(/C#N)C(N)=S)cc1 | -1.52
CCN(CC)c1ccc(/C=C(\C#N)C(N)=O)cc1 | 2.41
CCN(CC)S(=O)(=O)c1ccc2oc(Nc3ccccc3)nc2c1 | 10.4
[O-]c1c[n+](-c2ccc(-[n+]3cc([O-])on3)cc2)no1 | 3.68
Cc1c(C)c2cccnc2c2ncccc12 | 3.77
Cc1ccnc2c1ccc1ccccc12 | -14.1
Cc1cccc2cccnc12 | -13.9
Cc1ccc2c(C)ccc(O)c2n1 | -11
Cc1n[nH]c(=O)c2c(NC(=O)CSc3nc4ccccc4c(=O)n3-c3ccc(OC(F)F)cc3)oc(C)c12 | -4.1
CC(=O)N(C)C1=Nc2ccc(Cl)cc2C(c2ccccc2)=[N+]([O-])C1 | -5.29
CCN(Cc1ccccc1)C(=O)COC(=O)CNS(=O)(=O)c1ccc(C)cc1 | -5.52
CN(NC(=O)c1ccco1)c1nc2ccccc2nc1C(F)(F)F | -6.87
Cc1cc(-c2ccc(C)c(S(=O)(=O)Nc3cccc(CN4CCCC4)c3)c2)on1 | -3.07
COc1ccccc1NC(=O)Nc1ccccc1C(=O)NCCCN1CCOCC1 | -12.4
CCOc1ccc(N2CC(C(=O)N3CCCc4ccccc43)CC2=O)cc1 (configuration not stated) | 0.32
Cc1ccc(S(=O)(=O)N2CCOCC2)cc1NC(=O)C1=NN(c2ccccc2)C(=O)CC1 | -4.05

Source: PubChem BioAssay AID504329 (Southern Research Specialized Biocontainment Screening …, 2011)
